D2 PAM-1 – Beta-Arrestin HTS for Positive Allosteric Modulators of the Human D2 Dopamine Receptor: Potentiators; D(2) dopamine receptor (Homo sapiens), P14416; DiscoveRx D2 beta-arrestin cells, luminescence, 90 min; 100% = 57 uM dopamine signal; potentiation, % (no concentration beside the values); 360,000 tested, 0.23% active; AID 624464, 2012; in the data active means potentiation above about 50%; inconclusive means mostly about 30% to 49%
Target sequence (P14416 whole entry, looked up): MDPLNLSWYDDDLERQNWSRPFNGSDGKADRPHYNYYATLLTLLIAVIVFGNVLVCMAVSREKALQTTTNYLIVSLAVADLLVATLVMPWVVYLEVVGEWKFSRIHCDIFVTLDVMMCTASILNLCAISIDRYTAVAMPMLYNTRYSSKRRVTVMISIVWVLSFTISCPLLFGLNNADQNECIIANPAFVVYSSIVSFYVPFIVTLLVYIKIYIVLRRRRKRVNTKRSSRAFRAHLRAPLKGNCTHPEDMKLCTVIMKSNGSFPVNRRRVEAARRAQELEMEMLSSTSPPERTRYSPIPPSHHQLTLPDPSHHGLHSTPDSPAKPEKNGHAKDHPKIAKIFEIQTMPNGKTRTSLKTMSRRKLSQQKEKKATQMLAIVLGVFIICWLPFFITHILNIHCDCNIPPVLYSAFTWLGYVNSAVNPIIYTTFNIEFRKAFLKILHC
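PathHunter D2 cells, attached overnight at 37 deg C, received compound in DMSO plus dopamine at EC20 (50 nM final) for 90 min at 37 deg C. Beta-arrestin recruitment was read as luminescence after 1 h with detection reagent at ambient temperature.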
D2 ag-1 – HTS Assay for Allosteric Agonists of the Human D2 Dopamine Receptor: Primary Screen for Agonists; HEK293 T-REx D2 cells, calcium flux agonist mode; activation, % at 2 µM; 340,000 tested, 0.53% active; AID 485358, 2010;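 active means activation over 3 SD above normal in the single-dose calcium agonist read, cut at about 30% in these data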; further: 0% is about no effect
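In this primary screen, compounds producing a positive calcium signal within 180 s of addition to tetracycline-induced, force-coupled HEK293 Trex D2 cells are flagged; cells are dye-loaded with a no-wash calcium kit beforehand.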
D2 PAM-2 – HTS Assay for Positive Allosteric Modulators of the Human D2 Dopamine Receptor: Primary Screen for Potentiators | 340,000 tested, 0.34% active | AID 485347, 2010 | HEK293 T-REx D2, calcium flux, EC20 dopamine potentiation | D(2) dopamine receptor (Homo sapiens), P14416 | potentiation, % at 10 µM;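 active means potentiation over 3 SD above the plate norm, cut at about 30% in these data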; further: 0% is about no effect
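Potentiation of an EC20 dopamine calcium response measured kinetically over 180 s, after a preceding 180 s compound-only read flagging agonists. Cells: inducible Hek293 Trex D2 line, 4000/well, cultured overnight at 30 C before dye loading.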
D2 ag-2 – Beta-Arrestin HTS for Positive Allosteric Modulators of the Human D2 Dopamine Receptor: Agonists | activation, % (no concentration beside the values) | AID 624465, 2012 | D(2) dopamine receptor (Homo sapiens), P14416 | DiscoveRx PathHunter D2 beta-arrestin, luminescence, 90 min; 100% = 57 uM dopamine signal | 360,000 tested, 0.084% active; in the data active means activation above about 40%; inconclusive means between about 15% and that limit
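Agonist mode: compounds alone added to overnight-plated D2 PathHunter cells for 90 min at 37 C, with 57 uM final dopamine (EC100) defining full response. Beta-arrestin recruitment detected by chemiluminescent reagent, read after 1 h at ambient temperature.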
D2 antag – HTS Assay for Allosteric Antagonists of the Human D2 Dopamine Receptor: Primary Screen for Antagonists; D(2) dopamine receptor (Homo sapiens), P14416; HEK293 TREx D2 cells, calcium flux, dopamine EC80; inhibition, % at 10 µM; 340,000 tested, 2% active; AID 485344, 2010; in the data active means inhibition above about 30%; inactive means below that, where a call was filed; further: 0% is about no effect
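HEK293 T-REx D2 cells, tet-induced, calcium dye no-wash. Cpd pintool add, 180 s kinetic, then EC80 DA, 180 s kinetic. Ca flux read.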
D3 ag – qHTS of D3 Dopamine Receptor Agonist: D3 Dopamine Receptor B-arrestin Agonist Confirmatory Assay. 2,300 tested, 4% active. DiscoveRx D3 beta-arrestin cells, luminescence, 90 min. AID 720506, 2013. Potency, µM (top dose mostly 76.9 µM), for inactives: at the highest dose activation, most hits filed as activators. shares compounds with D2 ag-1;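 further: potency means the concentration at half of the fitted maximal effect; 100% = dopamine control response; nearly all actives have a fitted effect of over 70% in size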
D2 ag-3 – qHTS of D3 Dopamine Receptor Agonist: D2 Dopamine Receptor B-arrestin Agonist Counterscreen; 2,300 tested, 5.9% active; shares compounds with D2 ag-1; DiscoveRx PathHunter D2 beta-arrestin, luminescence, 90 min; response scale: percent relative to full dopamine signal; Potency, µM (series often up to 76.9 µM), for the others: at the top dose activation, usual class: activators; further: potency means the concentration at half of the fitted maximal effect; % of control where 0% means no effect; nearly all actives have a fitted effect of over 70% in size
* marks the source's active call; other numbers are inactive results; ? = inconclusive; . = no result shown. In the library only some 2.4% were active in any assay of this set; here they are far more common. Unless noted, the call rests on the fitted dose curve; in most records, active means well fitted activation curve with a large enough effect; inconclusive means small, poorly fitted or top-dose-only effect; inactive means flat fitted curve, though single readings scatter.

SMILES | D2 PAM-1 | D2 ag-1 | D2 PAM-2 | D2 ag-2 | D2 antag | D3 ag | D2 ag-3
CCOC(=O)C1CCN(Cc2cccc(OCc3ccccc3)c2)CC1 | 22.2 | 73.9* | -20.8 | 48.4* | 86.2* | 14.4% | ?
COc1ccc(CN2CCN(C(=O)c3ccco3)CC2)cc1 | 65.2* | 86.6* | -19.6 | 77.4* | 87.3* | ? | 10µM*
O=C(NCc1cccnc1)C1CCN(Cc2cc3ccccc3n2Cc2cccc(Cl)c2)CC1 | . | 0.3 | 0.0 | . | . | . | .
CCCCOC(=O)c1ccc(NC(=O)c2cnc3n(c2=O)CCS3)cc1 | 13.5 | -0.3 | -0.7 | 0.5 | 4.4 | 9.6% | 16.7%
CCc1cccc(C)c1NC(=O)C(CC)n1ncn2c(cc3cc(C)ccc32)c1=O (configuration not stated) | . | -0.6 | 6.2 | . | . | . | .
COc1cccc(CN2CCN(C3CCN(c4ccccc4C)CC3)CC2CCO)c1 (configuration not stated) | -8.0 | 59.8* | -26.5 | -7.6 | 27.1 | -12.1% | 2.8%
COc1ccc(CNc2oc(/C=C/c3cc(OC)c(OC)c(OC)c3)nc2C#N)cc1 | . | 16.1 | 7.7 | . | . | . | .
Cc1cc(C(=O)NCC2CCCCC2)ccc1[N+](=O)[O-] | -14.6 | 3.5 | . | -1.2 | -3.2 | . | .
Cc1cc(Cn2nc(-c3ccccc3C)cc2C(=O)O)on1 | -8.5 | -0.7 | -6.1 | -1.9 | -1.2 | -7.5% | -2.9%
Cc1nn(C)c(C)c1/C=C(/C(=O)C(C)C)n1cncn1 | -12.1 | 4.0 | -6.2 | -1.9 | 9.5 | -7.4% | -4.9%
CC(C)C(=O)Nc1ccc2c(c1)nc(CCN1CCN(c3ccccn3)CC1)n2C | -2.1 | 66.9* | -21.8 | ? | 32.6* | ? | 16.5%
Cn1c(=O)cc(OCC(=O)NCCCN2CCN(c3ccccc3F)CC2)c2ccccc21 | ? | 86.2* | -19.0 | 45.1* | 78.2* | -5.7% | ?
CCOC(=O)c1oc2c(c1C)C(=O)CCC2 | -1.3 | -0.4 | -10.2 | -0.1 | 7.1 | -10.7% | -1.2%
CC(COc1ccccc1)N(CCCl)Cc1ccccc1 (configuration not stated) | -15.8 | 90.3* | -27.9 | 4.1 | 60.9* | -7.8% | 17.8%
c1ccc(C2CCC(N3CCN(c4ccccc4)CC3)CC2)cc1 (configuration not stated) | -28.6 | 64.0* | -19.5 | -3.4 | -3.9 | 4.5% | 9.3%
CCOc1ccc(-c2c(C(=O)N/N=C/c3ccc(C)o3)nnn2-c2nonc2N)cc1 | -1.0 | 0.2 | -5.0 | -4.2 | 8.5 | . | .
CCC/C(=C1/c2ccccc2C(=O)N1c1ccccc1)c1ccc2c(c1)OCO2 | -1.3 | -1.2 | -0.6 | 3.3 | -10.6 | -10.4% | -3.1%
NC(=O)Cn1c(=O)n(CCCCCC(=O)NCc2ccccc2Cl)c(=O)c2sccc21 | . | -0.4 | -1.7 | . | . | . | .
CCCNC(=O)C(=O)Nc1ccc(N(C)C)cc1 | -0.4 | -1.3 | -9.8 | -1.0 | -11.4 | . | .

From PubChem BioAssay
